# Test results as given in PubChem BioAssay AID1259418 (Broad Institute, 2018).
# In all, about 3,400 compounds went through this assay and about 840 (25%) were called active. About 11% were inconclusive and are not listed. Not all results are given here. Entries with a potency or affinity are not part of this list. A number with no mark means an inactive call.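 Rule for the calls: active = fitted half-maximal concentration of signal decrease at or below twice the sample's top tested concentration; inconclusive = flat curve between -70 and -30 percent, or poor fit; inactive = flat within 30 percent, signal rise, or potency above limit.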
# Assay: inhibitors of Toxoplasma growth in IFN-γ-primed HeLa – cell-based, ME49Luc, luciferase, 72 h, dose response (AID 1259418)
# Settings: T. gondii ME49Luc in IFN-y HeLa, stronger effect = lower value, -100% = high-dose IFN-γ control wells; at 19.5 µM unless noted
row,SMILES,max activity
1,C=CCN1CCC2(CC1)CC(NCc1ccc(C)s1)c1ccccc1O2 (stereo not given),-7.33% [at 1.2 µM]
2,O=C(CC1Nc2c3ccccc3nc(=S)n2C1=O)NCc1ccccc1 (stereo not given),26.5% [at 2.6 µM]
3,COc1ccccc1CNC(=O)CC1Nc2c3ccccc3nc(=S)n2C1=O (stereo not given),46.9% [at 0.16 µM]
4,O=C(CCC1Nc2c3ccccc3nc(=S)n2C1=O)NCCN1CCN(c2cccc(Cl)c2)CC1 (stereo not given),7.2% [at 5 µM]
5,O=C(CCC1Nc2c3ccccc3nc(=S)n2C1=O)NCCN1CCN(c2ccccc2)CC1 (stereo not given),19.8% [at 0.16 µM]
6,CCCCCNC(=O)CC1Nc2c3ccccc3nc(=S)n2C1=O (stereo not given),-10.3% [at 10 µM]
7,O=C(CC1Nc2c3ccccc3nc(=S)n2C1=O)NCc1ccc(Cl)cc1 (stereo not given),15.8%
8,O=C(CC1Nc2c3ccccc3nc(=S)n2C1=O)NCc1ccc(F)cc1 (stereo not given),15.6% [at 0.16 µM]
9,CCCCNC(=O)CC1Nc2c3ccccc3nc(=S)n2C1=O (stereo not given),-20.7% [at 10 µM]
10,CCc1nc(OCC(=O)Nc2ccc(Br)cc2)c2ccccc2n1,33.9% [at 0.68 µM]
11,CCc1onc(C)c1C1CCCN1C(=O)Cn1nc(C(F)(F)F)c2c1CCCC2 (stereo not given),9.22% [at 2.6 µM]
12,CN(C)S(=O)(=O)N1C[C@@H]2CN(Cc3ccoc3)CCO[C@H]2C1,25.4%
13,Cc1cnc(N2Cc3nccn3CC(CN3CCCC3)C2)nc1 (stereo not given),46.2%
14,COc1ccc(-c2nc3c(s2)CN(C(=O)Nc2cc(C)ccc2C)CC3)cc1,75%
15,CCOc1ccccc1N(Cc1nc(-c2cccc(C)c2)oc1C)S(=O)(=O)c1ccccc1,3.42% [at 0.68 µM]
16,COc1ccccc1N(Cc1nc(-c2ccc(OC(C)C)cc2)oc1C)S(=O)(=O)c1ccccc1,-5.99% [at 1.35 µM]
17,COc1ccc(-c2nc(CN(c3ccccc3OC)S(=O)(=O)c3ccccc3)c(C)o2)cc1,24.5% [at 10 µM]
18,CCOc1ccc(-c2nc(CN(c3ccccc3OC)S(=O)(=O)c3ccc(C)cc3)c(C)o2)cc1,17.2% [at 0.68 µM]
19,CCOc1ccccc1CNc1nc(-c2ccc(OC)cc2)nc2ccccc12,-11.7% [at 0.35 µM]
20,NC(=O)C1(N2CCCCC2)CCN(c2ncc(NC(=O)c3ccccc3)cc2C(=O)O)CC1,14.4% [at 0.16 µM]
21,Cc1cccc(N2CCN(c3nc(-c4ccc(Cl)cc4)nc4ccccc34)CC2C)c1 (stereo not given),-29% [at 0.35 µM]
22,Cc1ccc2c(c1C)-n1cccc1C1(CCN(C(=O)c3cccc(Br)c3)CC1)N2,-13.6% [at 1.35 µM]
23,Cc1nc(OCC(=O)Nc2ccc(Cl)cc2Cl)c2ccccc2n1,23% [at 5 µM]
24,Cc1ccc(-c2coc(-c3ccc(NC(=O)C(C)C)cc3)n2)c(C)c1,-33.6% [at 5 µM]
25,Cc1ccc(-c2coc(-c3ccc(NC(=O)Nc4ccccc4F)cc3)n2)cc1,86.4% [at 10 µM]
26,Cc1oc(-c2ccccc2)nc1Cn1nnc(-c2nc(-c3ccc(C(F)(F)F)cc3)no2)c1C,47.1%
27,CN(C)C(=O)COCC1CN(S(C)(=O)=O)Cc2nnn(C)c21 (stereo not given),28%
28,Cc1csc(-c2cc(S(=O)(=O)N3CCC(Cc4ccccc4)CC3)c(C)s2)n1,-11.8% [at 0.16 µM]

row,SMILES,max activity
1,Cc1ccc(C(=O)Nc2c(C(=O)N3CCN(c4ccccn4)CC3)[nH]c3ccc(C)cc23)cc1,31.1% [at 0.68 µM]
2,Cc1ccc2c(c1C)-n1cccc1C1(CCN(C(=O)c3ccccc3C(F)(F)F)CC1)N2,-6.6% [at 5 µM]
3,COc1ccc2c(c1)NC1(CCN(C(=O)COc3cccc(C)c3)CC1)c1cccn1-2,-5.04% [at 0.16 µM]
4,COc1cc(OC)cc(C(=O)N2CCC3(CC2)Nc2cc(F)ccc2-n2cccc23)c1,10.1%
5,COc1ccc2c(c1)NC1(CCN(C(=O)c3cc(OC)c(OC)c(OC)c3)CC1)c1cccn1-2,9.35% [at 0.35 µM]
6,COc1ccc(OCC(=O)N2CCC3(CC2)Nc2cc(F)ccc2-n2cccc23)cc1,4.86% [at 10 µM]
7,COc1ccc(-c2nc(Nc3ccc(F)cc3Cl)c3ccccc3n2)cc1,8.01%
8,Cc1oc(-c2ccccc2)nc1Cn1nnc(-c2nc(-c3ccc(Cl)cc3)no2)c1C,11.1%
9,N#CCSC1=Nc2ccccc2C2=NC(CC(=O)NC3CCCCC3)C(=O)N12 (stereo not given),23.6% [at 10 µM]
10,COCC1CN(C(=O)c2cc(C)on2)Cc2c1cnn2CC1CC1 (stereo not given),27.1%
11,CC(=O)N1Cc2ncn(CC3CC3)c2C(COCC2CCOCC2)C1 (stereo not given),8.65%
12,CCOc1ccccc1C(=O)N1CCC2(CC1)Nc1ccc(C)c(C)c1-n1cccc12,-6.2% [at 2.6 µM]
13,COc1ccc(S(=O)(=O)N(Cc2nc(-c3cccc(Cl)c3)oc2C)c2ccccc2OC)cc1,-7.97% [at 5 µM]
14,COc1ccccc1N(Cc1nc(-c2ccccc2)oc1C)S(=O)(=O)c1ccccc1,-5.89% [at 0.35 µM]
15,CCOc1ccc(NC(=O)Nc2ccc(-c3nc(-c4ccc(C)cc4)co3)cc2)cc1,62.7%
16,N#CCSC1=Nc2ccccc2C2=NC(CCC(=O)NCc3ccc4c(c3)OCO4)C(=O)N12 (stereo not given),17.8%
17,CCc1c(C)sc2c1CCN(Cc1nc(-c3cc(C)ccc3C)oc1C)C2c1ccccc1 (stereo not given),12.6% [at 5 µM]
18,CN1CCN(C(=O)Cc2ccsc2)Cc2cccnc21,40%
19,Cc1ccnc(Nc2nc(C)c(C(=O)N3CCC(C(N)=O)(N4CCCCC4)CC3)s2)c1,-7.52% [at 0.35 µM]
20,CCN(CCNc1nc(-c2ccccc2Cl)nc2ccccc12)c1cccc(C)c1,12.3%
21,COc1ccc(Nc2nc(-c3ccc(OC)cc3)nc3ccccc23)cc1,12.9%
22,COc1ccc(-c2nc(Nc3ccccc3OC)c3ccccc3n2)cc1,20%
23,COc1ccc(-c2nc(Nc3ccccc3)c3ccccc3n2)cc1,6.36% [at 10 µM]
24,COc1ccc(-c2nc(Nc3ccc(CN4CCCCC4)cc3)c3ccccc3n2)cc1,10.9% [at 10 µM]
25,COc1ccc(-c2nc(Nc3cc(OC)ccc3OC)c3ccccc3n2)cc1,-18.7% [at 5 µM]
26,Clc1ccccc1-c1nc(NCCCc2ccccc2)c2ccccc2n1,-24.4% [at 10 µM]
27,CCc1ccc(Nc2nc(-c3ccc(OC)cc3)nc3ccccc23)cc1,-16.2% [at 0.35 µM]
